# Rows were chosen to be rich in hits. Some 2.4% of all compounds tested hit in one or more screens of this group.
# Cardiac RTF inh = cardiac RTF calcium desensitization; AID 493244; IANBD-labeled cardiac RTF, Ca2+ fluorescence; hit rate 0.12% among 340,000; P19429+P45379; inhibition, % at 7.15 µM;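 active = inhibition above the mean inhibition of all tested compounds plus 3 SD, cut at about 17% in these data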;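 note: assay run at fixed EC70 calcium of 1.6 mM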
# cardiac RTF act = cardiac RTF calcium sensitization; activation, % at 7.2 µM; IANBD-labeled TnC RTF fluorescence at EC20 calcium; 0% EC20 calcium, 100% full calcium; hit rate 0.24% among 340,000;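 active = activation above the mean over all tested compounds plus 3 SD, cut at about 30% in these data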;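 note: rise in fluorescence read as greater calcium sensitivity of cardiac thin filaments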
# CRFR2-BP ag = agonists of human CRF-binding protein/CRF-R2 receptor complex; HEK293 CRF-R2/CRF-BP, calcium dye fluorescence (FLIPR); percent of saturating CRF peptide response; activation, % at 13.2 µM; hit rate 0.46% among 350,000; AID 588473;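 active = activation of at least 50%, plus an integration ratio under a set limit after plate pattern correction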;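 note: plate controls were neutral control wells without compound for no effect and CRF at EC100 for full effect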
# TMEM16A inh = inhibitors of mouse TMEM16A calcium-activated chloride channel; normalized B-score (activity score, 25-100; higher = stronger inhibition) at 10 µM; HEK293 TMEM16A/YFP iodide influx fluorescence, ionomycin; AID 588511; hit rate 1.2% among 310,000; Q8BHY3;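 active = ratio plate-corrected score three or more library SD toward inhibition, starting fluorescence score within five deviations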;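 note: score derived from kinetic fluorescence span divided by baseline fluorescence per well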
# CRFR2-BP antag = antagonists of CRF-binding protein/CRF-R2 receptor complex; HEK293 CRF-R2/CRF-BP, CRF-induced calcium fluorescence; hit rate 0.59% among 350,000; inhibition, % at 11.8 µM;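 active = inhibition of the ligand-induced calcium signal above about 50% at the single tested concentration, limit read from the data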
# ANO1 activ = activates or potentiates the mouse TMEM16A chloride channel; Q8BHY3; HEK293 TMEM16A/YFP-H148Q/I152L, iodide quench fluorescence; hits give low values; B-score at 10 µM; hit rate 0.3% among 340,000; AID 623877;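 active = fluorescence-ratio B-score plate-corrected deviation score at least 3 library SD below zero, with starting fluorescence score within 5 deviations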;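 note: channel opened by trigger with iodide after compound preincubation; score built on the fluorescence ratio of max minus min over baseline; more negative score means more quench and so TMEM16A activation or potentiation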
# TMEM16A reconf = TMEM16A (mouse) chloride channel inhibition, re-confirmation. shares compounds with TMEM16A inh. HEK293 TMEM16A/YFP-H148Q, iodide quench fluorescence; ionomycin added to raise cell calcium. inhibition, % at 10 µM. hit rate 39% among 2,300;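 active = mean duplicate percent inhibition, scaled so buffer wells are 0 and the reference blocker 100, over three buffer SD above buffer mean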
# HEK293 Ca mobil = alters calcium mobilization in TMEM16A HEK293 cells, counter-screen | shares compounds with TMEM16A inh | TMEM16A/YFP HEK293, Fluo4 calcium mobilization | calcium response (% of ionomycin), % at 10 µM | hit rate 2% among 2,300 | AID 652231;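 active = duplicate-averaged calcium signal over 20% of the ionomycin maximum, relative to buffer baseline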;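 note: each well's signal is peak minus trough fluorescence divided by its pre-addition baseline; 0% = buffer wells and 100% = ionomycin wells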
# YFP-HEK293 quench = acts in parental YFP-HEK293 cells lacking TMEM16A, counter-screen | YFP ratio F(max-min)/F0 at 10 µM | 2,300 tested, under 10 active | iodide YFP quench, ionomycin | shares compounds with TMEM16A inh;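 active = yellow fluorescent protein signal ratio exceeding the buffer control mean by over 5 SD of those controls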;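 note: ratio is mean of duplicate wells from kinetic YFP trace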
# ClC-1 rat inh = selectivity of TMEM16A inhibitors: inhibition of rat ClC-1 chloride channel; shares compounds with TMEM16A inh; CHO ClC-1-YFP, iodide influx fluorescence quench; iodide control reads 0, buffer control 100; ratio percent, % at 10 µM; 2,300 tested, under 10 active; AID 652236;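 active = duplicate-mean ratio percent above the mean of iodide-only control wells, which defines zero, plus 5 of their SD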;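 note: higher percent means stronger block of ClC-1 iodide influx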
# Starred values were filed as active, the others as inactive; i = inactive; . = not tested or not shown.
SMILES,Cardiac RTF inh,cardiac RTF act,CRFR2-BP ag,TMEM16A inh,CRFR2-BP antag,ANO1 activ,TMEM16A reconf,HEK293 Ca mobil,YFP-HEK293 quench,ClC-1 rat inh
CCCCCNC(=O)c1ccc2c(=O)[nH]c3c(C(=O)NCC4CCCO4)sc(=S)n3c2c1 (configuration not stated),4,-3,3,i,-13,i,.,.,.,.
Cc1ccc2[nH]c3c(=O)n4c(nc3c2c1)SCC4,-3,-4,-2,i,30,i,.,.,.,.
C=CCN(CC=C)S(=O)(=O)c1ccc(C(=O)Nc2nnc(COC)o2)cc1,11,4,0,i,-9,i,.,.,.,.
CN(C)c1cc[n+](CC(=O)N2CCCc3ccccc32)cc1,-17,2,-1,i,-6,i,.,.,.,.
Cc1ccccc1OCC(=O)N/N=C/c1cc2ccccc2nc1Cl,0,5,-2,25*,-32,i,20%*,i,-1.1,-16
CN(C)c1ncc(CN2CCC(C(=O)Nc3ccc(-n4cccn4)cc3)CC2)s1,3,0,0,i,-3,i,.,.,.,.
Cc1nnc(SCC(=O)Nc2nc(-c3ccccc3)cs2)n1N,3,-3,-4,100*,-2,i,i,i,-1,-10
CN(C)S(=O)(=O)c1cccc(COC(=O)c2cccnc2Cl)c1,-6,-6,0,25*,-2,i,i,i,-0.93,-10
Cc1nn(C)c(C)c1CN(Cc1nc(CCC(C)C)no1)C(C)C,-4,1,2,25*,10,i,i,i,-1.1,-20
CCn1nc(NS(=O)(=O)c2ccc([N+](=O)[O-])cc2)c2cc3cccc(C)c3nc21,-5,-4,-1,25*,16,i,22%*,i,-0.74,-4
CCOC(=O)C1(CCOc2ccccc2)CCN(Cc2cc(OC)c3c(c2)OCO3)CC1,-8,0,-1,i,-35,i,.,.,.,.
Nc1cc(S(=O)(=O)N2CCCCC2)ccc1Oc1ccccc1,-6,-3,-1,25*,13,i,16%*,i,-1,-9
O=C1C(SCCO)=C(SCCO)C(=O)c2ccccc21,-6,3,1,100*,-22,i,40%*,i,-0.91,-34
CC(OC(=O)CCc1nc2ccccc2c(=O)[nH]1)C(=O)c1ccc(C(C)(C)C)cc1 (configuration not stated),-13,10,1,100*,-62,i,28%*,i,-1,-24
COc1ccc(CN2CC(C(=O)NCCN3CCOCC3)CC2=O)cc1 (configuration not stated),4,-4,3,100*,-53,i,i,i,-0.88,-4
Cc1nn(C)c(Cl)c1NC(=O)OCc1ccc(Cl)cc1Cl,-7,-11,0,25*,52*,i,i,i,-0.79,-16
CC(C)(C)c1ccc(S(=O)(=O)/N=C2\C=C(NS(=O)(=O)c3ccccc3)C(=O)c3ccccc32)cc1,2,-6,-1,100*,11,i,88%*,i,-0.95,-21
CCOc1ccc(C(=O)N2CCC(C(=O)c3ccc4c(c3)OCCO4)CC2)cc1,-3,7,-2,100*,23,i,i,i,-1.2,-12
CCCCN(Cc1ccccc1)S(=O)(=O)c1cc(Br)cc2c1N(C(C)=O)C(C)C2 (configuration not stated),-12,-8,1,25*,45,i,i,i,-0.98,-12

# Screening data deposited in PubChem BioAssay by several laboratories.
